Assay results from PubChem BioAssay.

These compounds were tested against Integrin beta-1 (Homo sapiens) + Integrin alpha-4 (Homo sapiens) (UniProt P13612+P05556) (assay: inhibition of HUTS-21 binding to VLA-4, pilot screen, VLA-4 allosteric modulator project, U937 cells, HUTS-21 mAb, flow cytometry, validation set (AID 2674;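 note: antibody binding induced by the VLA-4 ligand LDV present at three times its Kd; 0% = LDV ligand with antibody and no compound and 100% = antibody without LDV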)). Settings: HUTS-21 LIBS mAb binding, at 6.7 µM, hits give high values, binding induced by LDV ligand;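 active = inhibition above 50%, about 3 SD of the validation set; inactive = the rest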.
Sequence of Integrin beta-1 (Homo sapiens) + Integrin alpha-4 (Homo sapiens) (P05556 whole entry, looked up): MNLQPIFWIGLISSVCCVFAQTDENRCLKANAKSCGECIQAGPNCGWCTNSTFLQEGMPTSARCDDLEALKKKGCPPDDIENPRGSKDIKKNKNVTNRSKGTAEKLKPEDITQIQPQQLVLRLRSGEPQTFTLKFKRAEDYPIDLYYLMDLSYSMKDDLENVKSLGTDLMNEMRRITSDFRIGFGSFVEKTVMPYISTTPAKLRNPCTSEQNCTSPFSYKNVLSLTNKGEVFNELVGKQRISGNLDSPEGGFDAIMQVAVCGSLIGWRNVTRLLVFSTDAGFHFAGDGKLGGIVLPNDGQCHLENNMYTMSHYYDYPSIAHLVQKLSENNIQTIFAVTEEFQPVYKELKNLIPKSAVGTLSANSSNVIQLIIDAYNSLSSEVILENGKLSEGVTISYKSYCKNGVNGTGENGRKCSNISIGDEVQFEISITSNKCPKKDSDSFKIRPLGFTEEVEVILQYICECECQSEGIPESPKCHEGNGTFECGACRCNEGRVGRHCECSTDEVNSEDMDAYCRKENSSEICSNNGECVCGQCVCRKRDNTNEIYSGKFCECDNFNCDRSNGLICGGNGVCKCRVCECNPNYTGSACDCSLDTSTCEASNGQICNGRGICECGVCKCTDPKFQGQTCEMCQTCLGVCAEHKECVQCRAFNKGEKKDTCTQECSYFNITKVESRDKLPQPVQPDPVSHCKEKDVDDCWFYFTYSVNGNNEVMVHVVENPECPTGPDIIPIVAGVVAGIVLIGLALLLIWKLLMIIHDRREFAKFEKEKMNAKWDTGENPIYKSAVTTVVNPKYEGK
Sequence of Integrin beta-1 (Homo sapiens) + Integrin alpha-4 (Homo sapiens) (P13612 whole entry, looked up): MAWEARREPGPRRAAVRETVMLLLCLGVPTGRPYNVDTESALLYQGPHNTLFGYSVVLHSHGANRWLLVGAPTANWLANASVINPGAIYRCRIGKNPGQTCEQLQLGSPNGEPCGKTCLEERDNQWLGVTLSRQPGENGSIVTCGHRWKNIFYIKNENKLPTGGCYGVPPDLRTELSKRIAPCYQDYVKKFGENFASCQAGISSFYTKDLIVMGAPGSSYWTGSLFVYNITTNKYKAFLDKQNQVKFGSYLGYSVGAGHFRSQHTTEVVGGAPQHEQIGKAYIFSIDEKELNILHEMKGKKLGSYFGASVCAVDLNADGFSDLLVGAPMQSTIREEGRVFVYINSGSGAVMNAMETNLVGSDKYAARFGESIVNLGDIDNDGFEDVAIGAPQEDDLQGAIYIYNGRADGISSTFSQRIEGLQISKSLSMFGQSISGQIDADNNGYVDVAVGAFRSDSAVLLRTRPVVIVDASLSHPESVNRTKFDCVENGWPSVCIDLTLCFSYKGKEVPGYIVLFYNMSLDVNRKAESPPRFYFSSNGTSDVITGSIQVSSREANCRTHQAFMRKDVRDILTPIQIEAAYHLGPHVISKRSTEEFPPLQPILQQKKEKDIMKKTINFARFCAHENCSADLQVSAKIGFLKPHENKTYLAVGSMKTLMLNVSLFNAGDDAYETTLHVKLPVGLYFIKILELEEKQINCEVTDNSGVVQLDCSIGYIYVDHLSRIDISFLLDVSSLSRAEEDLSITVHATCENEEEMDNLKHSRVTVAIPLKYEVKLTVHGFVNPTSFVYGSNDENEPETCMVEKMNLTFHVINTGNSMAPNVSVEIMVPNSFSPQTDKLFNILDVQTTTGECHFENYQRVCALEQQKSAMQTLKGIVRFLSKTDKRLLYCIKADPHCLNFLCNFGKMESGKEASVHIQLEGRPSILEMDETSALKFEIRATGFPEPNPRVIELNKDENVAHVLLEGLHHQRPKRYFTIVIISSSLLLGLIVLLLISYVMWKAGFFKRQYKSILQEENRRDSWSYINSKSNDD

inhibition, inactive:
COc1cc(/C=C(\C#N)C(=O)N2CCc3ccccc32)ccc1O -88.6%
O=C(Nc1ccccc1)c1ccccc1CCc1ccccc1 6.95%
COc1ccc(CCN2CCC(Nc3nc4ccccc4n3Cc3ccc(F)cc3)CC2)cc1 16.3%
CCOc1ccc(CC2c3cc(OCC)c(OCC)cc3CCN2C(=O)CN2CCN(C)CC2)cc1OCC (stereo unspecified) -11.3%
COc1ccc2c(CCNC(=O)c3ccc([N+](=O)[O-])cc3)c[nH]c2c1 -5.89%
O=c1[nH]c(Cc2ccccc2)nc2c1oc1ccccc12 -7.25%
O=C(c1ccccc1)N1CCN(C(=O)c2ccccc2)CC1 -0.43%
COc1ccccc1C1(CC(=O)N2CCCCC2)CCOC(C(C)C)C1 (stereo unspecified) 6.4%
COc1cc([C@@H]2c3cc4c(cc3[C@H](O)[C@H]3COC(=O)[C@H]23)OCO4)cc(OC)c1OC 38.9%
N=C1C(c2ccccc2)=C(O)CN1CCCO 2.3%
CCS(=O)(=O)Nc1cc(OC)c(OC)cc1Cc1nccc2cc(OC)c(OC)cc12 -9.63%
O=C(OCCN1CCCC1)C1(c2ccccc2)CCCC1 -4.52%
CC(=O)N1CC2(C)CN(C(C)=O)CC(C)(C1)C2 8.25%
COc1ccc(CCCC(=O)O)c(C)c1 -9.06%
Cc1ccc2c(CN3CCN(Cc4ccc5c(c4)OCO5)CC3)cc(=O)oc2c1C -7.79%
COc1ccc(C(=O)Nc2ccc(OC)c([N+](=O)[O-])c2)cc1Br 4.27%
